log2 fold change data for 23 targets are collected here from the supplement of paper PMC10849652.

Targets with a hit are over-represented here; the source holds about 7,900 in all. About 0.6% of all pairs of compound and target were hits. Values without a mark were called inactive.

Sequence of UniProt Q8WVY7 (Q8WVY7 whole entry, looked up): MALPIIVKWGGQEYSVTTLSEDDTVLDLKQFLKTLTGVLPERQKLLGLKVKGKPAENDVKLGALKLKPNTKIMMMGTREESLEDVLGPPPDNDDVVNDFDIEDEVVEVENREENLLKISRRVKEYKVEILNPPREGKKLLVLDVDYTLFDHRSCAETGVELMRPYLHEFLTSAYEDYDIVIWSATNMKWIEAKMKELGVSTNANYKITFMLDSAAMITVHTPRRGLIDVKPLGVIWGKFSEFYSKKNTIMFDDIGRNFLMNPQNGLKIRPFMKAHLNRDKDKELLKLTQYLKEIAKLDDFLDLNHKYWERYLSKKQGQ
Sequence of UniProt Q9BZH6 (Q9BZH6 whole entry, looked up): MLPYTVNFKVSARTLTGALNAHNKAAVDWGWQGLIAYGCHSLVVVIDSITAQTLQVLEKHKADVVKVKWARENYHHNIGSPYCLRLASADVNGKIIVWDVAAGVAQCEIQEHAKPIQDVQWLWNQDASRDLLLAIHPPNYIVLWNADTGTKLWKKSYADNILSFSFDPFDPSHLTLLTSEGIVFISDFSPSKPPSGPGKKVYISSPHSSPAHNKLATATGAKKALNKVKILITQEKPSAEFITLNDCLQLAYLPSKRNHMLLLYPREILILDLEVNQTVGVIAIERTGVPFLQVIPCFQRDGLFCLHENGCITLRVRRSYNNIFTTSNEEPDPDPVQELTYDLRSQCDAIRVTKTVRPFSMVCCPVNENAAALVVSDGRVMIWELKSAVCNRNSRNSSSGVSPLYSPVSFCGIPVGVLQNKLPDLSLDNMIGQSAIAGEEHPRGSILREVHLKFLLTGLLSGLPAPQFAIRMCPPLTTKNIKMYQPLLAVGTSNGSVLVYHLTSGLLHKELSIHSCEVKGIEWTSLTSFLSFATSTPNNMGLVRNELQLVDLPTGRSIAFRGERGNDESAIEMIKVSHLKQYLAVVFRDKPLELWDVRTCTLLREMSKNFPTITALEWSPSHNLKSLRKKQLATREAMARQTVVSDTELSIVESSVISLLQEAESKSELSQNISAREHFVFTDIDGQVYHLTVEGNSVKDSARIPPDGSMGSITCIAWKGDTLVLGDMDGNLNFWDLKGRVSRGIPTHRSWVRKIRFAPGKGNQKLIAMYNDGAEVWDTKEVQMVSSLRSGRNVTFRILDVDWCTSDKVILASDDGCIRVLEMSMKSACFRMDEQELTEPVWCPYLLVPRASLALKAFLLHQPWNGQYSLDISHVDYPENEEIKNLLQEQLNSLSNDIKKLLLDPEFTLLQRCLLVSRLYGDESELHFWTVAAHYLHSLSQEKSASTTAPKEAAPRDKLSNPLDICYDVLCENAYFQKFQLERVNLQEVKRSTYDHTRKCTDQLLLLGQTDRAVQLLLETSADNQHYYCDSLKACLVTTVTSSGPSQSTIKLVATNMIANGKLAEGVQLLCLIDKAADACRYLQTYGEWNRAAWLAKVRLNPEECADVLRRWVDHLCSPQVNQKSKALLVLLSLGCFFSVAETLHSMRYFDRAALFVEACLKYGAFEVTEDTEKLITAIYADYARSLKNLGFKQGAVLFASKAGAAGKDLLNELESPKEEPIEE
Sequence of UniProt Q9H270 (Q9H270 whole entry, looked up): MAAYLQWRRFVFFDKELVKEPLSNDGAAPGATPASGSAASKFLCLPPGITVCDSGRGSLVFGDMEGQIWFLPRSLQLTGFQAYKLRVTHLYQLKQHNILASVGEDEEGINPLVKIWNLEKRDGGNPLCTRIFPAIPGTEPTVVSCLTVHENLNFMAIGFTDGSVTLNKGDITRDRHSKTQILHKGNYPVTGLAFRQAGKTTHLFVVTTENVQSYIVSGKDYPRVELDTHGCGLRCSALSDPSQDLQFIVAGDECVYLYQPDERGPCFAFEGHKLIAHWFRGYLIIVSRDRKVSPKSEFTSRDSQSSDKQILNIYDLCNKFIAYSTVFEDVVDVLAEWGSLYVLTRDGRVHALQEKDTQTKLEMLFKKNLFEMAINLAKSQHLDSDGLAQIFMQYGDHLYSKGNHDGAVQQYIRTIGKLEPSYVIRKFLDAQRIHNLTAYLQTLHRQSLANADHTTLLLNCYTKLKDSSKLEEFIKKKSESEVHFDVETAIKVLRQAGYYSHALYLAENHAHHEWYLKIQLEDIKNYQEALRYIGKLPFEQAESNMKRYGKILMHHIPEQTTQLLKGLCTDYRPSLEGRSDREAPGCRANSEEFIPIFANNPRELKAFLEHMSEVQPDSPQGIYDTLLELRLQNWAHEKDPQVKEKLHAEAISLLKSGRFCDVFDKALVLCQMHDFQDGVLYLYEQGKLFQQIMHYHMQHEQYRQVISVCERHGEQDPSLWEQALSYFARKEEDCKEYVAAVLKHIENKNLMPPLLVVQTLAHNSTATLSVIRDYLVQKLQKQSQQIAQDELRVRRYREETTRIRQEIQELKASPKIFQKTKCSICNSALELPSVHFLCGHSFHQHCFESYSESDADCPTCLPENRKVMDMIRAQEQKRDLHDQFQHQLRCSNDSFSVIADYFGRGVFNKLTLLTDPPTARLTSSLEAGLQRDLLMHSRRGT
Sequence of UniProt Q5R3I4 (Q5R3I4 whole entry, looked up): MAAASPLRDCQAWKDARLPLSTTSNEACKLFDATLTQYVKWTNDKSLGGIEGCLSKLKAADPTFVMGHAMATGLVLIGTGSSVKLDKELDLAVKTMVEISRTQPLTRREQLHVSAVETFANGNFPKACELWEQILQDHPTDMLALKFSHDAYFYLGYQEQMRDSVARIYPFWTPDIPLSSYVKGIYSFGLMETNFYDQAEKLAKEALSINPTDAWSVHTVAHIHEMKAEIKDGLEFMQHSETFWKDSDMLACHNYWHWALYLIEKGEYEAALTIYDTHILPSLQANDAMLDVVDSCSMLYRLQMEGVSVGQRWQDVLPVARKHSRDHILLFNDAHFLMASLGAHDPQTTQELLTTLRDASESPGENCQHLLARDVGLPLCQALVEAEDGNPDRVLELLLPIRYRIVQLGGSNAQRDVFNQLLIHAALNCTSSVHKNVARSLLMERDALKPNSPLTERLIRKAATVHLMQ
Sequence of UniProt Q9HAD4 (Q9HAD4 whole entry, looked up): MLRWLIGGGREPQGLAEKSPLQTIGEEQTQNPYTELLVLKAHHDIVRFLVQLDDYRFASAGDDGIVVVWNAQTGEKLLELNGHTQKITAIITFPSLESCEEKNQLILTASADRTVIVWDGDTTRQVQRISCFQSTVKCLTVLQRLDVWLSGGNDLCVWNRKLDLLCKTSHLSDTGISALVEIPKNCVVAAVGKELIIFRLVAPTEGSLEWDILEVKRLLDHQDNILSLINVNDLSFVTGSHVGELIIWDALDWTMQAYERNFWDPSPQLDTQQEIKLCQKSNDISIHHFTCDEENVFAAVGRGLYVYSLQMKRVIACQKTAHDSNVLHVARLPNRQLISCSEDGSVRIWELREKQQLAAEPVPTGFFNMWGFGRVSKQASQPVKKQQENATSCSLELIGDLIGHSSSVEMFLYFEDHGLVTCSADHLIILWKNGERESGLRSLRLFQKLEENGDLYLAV
Sequence of UniProt Q86Y07 (Q86Y07 whole entry, looked up): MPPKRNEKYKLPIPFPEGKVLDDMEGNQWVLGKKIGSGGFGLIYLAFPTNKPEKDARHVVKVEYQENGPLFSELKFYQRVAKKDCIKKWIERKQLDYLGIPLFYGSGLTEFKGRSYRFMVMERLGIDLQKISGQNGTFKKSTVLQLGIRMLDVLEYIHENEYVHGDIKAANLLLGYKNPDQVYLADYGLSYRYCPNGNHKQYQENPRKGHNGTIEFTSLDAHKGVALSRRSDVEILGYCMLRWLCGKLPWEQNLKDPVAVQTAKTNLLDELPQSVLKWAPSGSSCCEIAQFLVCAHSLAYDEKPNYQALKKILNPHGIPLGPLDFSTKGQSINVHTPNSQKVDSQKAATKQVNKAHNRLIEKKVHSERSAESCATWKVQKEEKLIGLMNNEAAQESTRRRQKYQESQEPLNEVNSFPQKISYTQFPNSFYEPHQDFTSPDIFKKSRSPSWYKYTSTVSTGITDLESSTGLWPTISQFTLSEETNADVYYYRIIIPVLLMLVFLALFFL
Sequence of UniProt Q9NP79 (Q9NP79 whole entry, looked up): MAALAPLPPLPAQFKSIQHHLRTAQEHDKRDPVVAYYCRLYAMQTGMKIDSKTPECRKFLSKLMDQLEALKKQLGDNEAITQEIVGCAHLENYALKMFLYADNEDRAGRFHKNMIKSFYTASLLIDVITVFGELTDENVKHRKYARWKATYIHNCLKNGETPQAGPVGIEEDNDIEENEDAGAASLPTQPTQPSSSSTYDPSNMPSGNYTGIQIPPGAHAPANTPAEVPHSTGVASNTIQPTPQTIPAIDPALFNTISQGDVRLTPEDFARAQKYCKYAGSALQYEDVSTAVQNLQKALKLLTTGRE
Sequence of UniProt A6NHL2 (A6NHL2 whole entry, looked up): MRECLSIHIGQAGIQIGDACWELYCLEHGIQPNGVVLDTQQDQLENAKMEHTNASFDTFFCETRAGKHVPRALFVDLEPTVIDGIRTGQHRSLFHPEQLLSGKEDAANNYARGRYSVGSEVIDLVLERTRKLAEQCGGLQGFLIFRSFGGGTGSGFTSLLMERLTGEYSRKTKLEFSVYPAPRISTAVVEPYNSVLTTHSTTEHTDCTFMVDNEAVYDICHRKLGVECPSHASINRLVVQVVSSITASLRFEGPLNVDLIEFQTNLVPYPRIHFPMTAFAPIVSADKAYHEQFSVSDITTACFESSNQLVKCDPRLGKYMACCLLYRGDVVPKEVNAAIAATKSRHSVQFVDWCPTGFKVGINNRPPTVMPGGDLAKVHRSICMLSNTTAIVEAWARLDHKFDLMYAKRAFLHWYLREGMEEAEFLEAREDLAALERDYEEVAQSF
Sequence of UniProt A0PJW6 (A0PJW6 whole entry, looked up): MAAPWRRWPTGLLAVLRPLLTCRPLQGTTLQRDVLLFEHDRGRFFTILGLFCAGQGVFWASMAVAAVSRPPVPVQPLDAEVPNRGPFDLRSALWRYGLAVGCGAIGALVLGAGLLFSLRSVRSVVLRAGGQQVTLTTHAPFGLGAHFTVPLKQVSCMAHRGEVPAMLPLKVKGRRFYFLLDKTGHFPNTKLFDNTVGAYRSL

Compound in this assay: O=C(CCCCCCNC(=O)c1cnc(N(c2ccccc2)c2ccccc2Cl)nc1)NO [citarinostat]
The assay can be described thus: log2 fold change, soluble protein after heating vs DMSO (PISA); higher = thermal stabilisation; K562 cells, 10 uM, 30 min; active = over 0.2 and 3.5 SD of the protein, either way, in both replicates (recomputed). The essentials:
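K562 cells (2×10^6 cells/mL) were treated with 10 μM compound for 30 min, and aliquots were heated for 3 min over 48°C-58°C. Pooled aliquots were extracted in PBS with 0.5% NP-40 at 4°C, and the supernatant after 21,000xg for 90 min was measured by TMTpro 16plex LC-MS/MS with channel sums equalised. Reported thermal stability, relative to control samples and from duplicates, is a log2 fold change.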
As to VPS11 (UniProt Q9H270), the log2 fold change was 0.065.
Under TNFRSF8 (UniProt P28908) stands -0.003; under UGGT1 (UniProt Q9NYU2), 0.047; under WDR37 isoform 2 (UniProt Q9Y2I8), -0.012.
As to WDR41 (UniProt Q9HAD4), the log2 fold change is 0.036.
Under UBLCP1 (UniProt Q8WVY7) stands 0.085.
Under VRK2 (UniProt Q86Y07) stands 0.008; under WNK1 isoform 7 (UniProt Q9H4A3), 0.009.
As for UPF3B (UniProt Q9BZI7), the figure is -0.125.
For the target TTC38 (UniProt Q5R3I4), the log2 fold change is -0.243.
Turning to WRB (UniProt O00258), the log2 fold change was 0.034.
In the case of VPS50 (UniProt Q96JG6), the log2 fold change was 0.068.
Regarding VDAC1 (UniProt P21796), the log2 fold change was 0.039.
USP14 (UniProt P54578): the log2 fold change was 0.051.
Under XPO5 (UniProt Q9HAV4) stands 0.068; under TMEM223 (UniProt A0PJW6), -0.031; under TMEM161B (UniProt Q8NDZ6), 0.036.
As for TUBAL3 (UniProt A6NHL2), the figure is -0.06; as for TMEM263 (UniProt Q8WUH6), 0.068; as for VTA1 (UniProt Q9NP79), 0.054.
Under XPNPEP3 (UniProt Q9NQH7) stands -0.007; under TNPO1 (UniProt Q92973), 0.033.
Take WDR11 (UniProt Q9BZH6): the log2 fold change was -0.067.
